Here are results for 40 compounds from PubChem BioAssay (NCATS).

Each structure is given as a SMILES string. Inconclusive results are not listed. Where a call stands in place of a potency, no number is given. Active and inactive are the calls of the source. Calls come from the whole dose curve; as a rule, active = well fitted cell-killing curve with a large enough effect; inconclusive = small, poorly fitted or top-dose-only effect, or effect the other way; inactive = no such curve, though single readings can be large or run the other way.
Potency is the fitted concentration of half-maximal effect.

A short description of this experiment: Quantitative highthroughput screen to assess conditional lethalithy of SEM cells grown in RPMI1640 with dialyzed fetal bovine serum (RPMI+ds) (AID 1963884). Note: nearly all actives have a fitted effect of over 35% in size. The conditions noted are these: SEM B-ALL cells, RPMI+dialyzed FBS, CellTiter-Glo viability, 48 h; series mostly up to 45.8 µM. The text has this:
Assay Provider: Jason Cantor Ph.D.
Department of Biochemistry
University of Wisconsin-Madison, Madison, WI, USA
Chemical screening studies have identified drug sensitivities across hundreds of cancer cell lines but most putative therapeutics fail to translate. Discovery and development of drug candidates in models that more accurately reflect nutrient levels in human blood is a major challenge. Here we performed high-throughput screens in conventional versus Human Plasma-Like Medium (HPLM) to identify compounds that were "missed" when screening using the artificial culture condition. Sets of conditional anticancer compounds spanned phases of clinical development and included non-oncology drugs were assessed. […] We also traced conditional phenotypes for several chemotherapeutics to availability of HPLM-specific metabolites and confirmed others for compounds whose reported targets are encoded by nonessential genes. Our findings establish generalizable strategies for exploiting conditional lethality in HPLM to reveal therapeutic candidates and mechanisms of action in cancer cells.
Described herein are the results of each viability screens against three cell lines: NOMO1 (an acute myeloid leukemia cell line); P12-Ichikawa (a T-cell acute lymphoblastic leukemia); and SEM (a B-cell ALL). Each assay was screened using 3 different cell culture media: homemade human plasma-Like medium with 10% dialyzed fetal bovine serum (HPLM+ds); RPMI1640 with 10% untreated FBS and 5mM glucose (RPMI+s); and RPMI1640 with 10% dialyzed fetal bovine serum and 5 mM glucose (RPMI+ds).
PROTOCOL TABLE (as described by Inglese J, Shamu CE and Guy RK. 2007)
SEQUENCE No. (e.g., 1, 2, 3, etc.); […] (e.g., Cells, Incubation, Reagent, etc.); VALUE and DESCRIPTION.
1; Cells; 5 uL; white, solid bottom 1536-well Greiner assay plate.
2; Compounds; 23 nL; Kalypsis pin tool (Wako USA) equipped with a 1536-well pin head to transfer to the assay plates.
3; Incubation; 48 hours; 37C incubation.
4; Reagent; 3 uL; CellTiter Glo (Promega).
5; Incubation; 5 min, room temperature
6; Detection; Luminescence, Viewlux PerkinElmer.
NOTES (numbers refer to Sequence numbers above)
1. Briefly, 5 ul of cell reagent was dispensed using a Multidrop Combi Dispenser. The NOMO1 and SEM cells were plated at 500 cells/well and the P12-Ichikawa line at 1000 cells/well.
2. After seeding the cells, 23 nL of MIPE 4.1 library compounds (in DMSO) were added to each plate using a Kalypsys 1536 Pintool dispenser. Bortezomib at final concentration of […] and DMSO were added to each plate as positive and negative controls respectively. For each screen, MIPE 4.1 compounds were added over an eleven-point concentration range […] in 3-fold dilutions.
3. Each plate was covered with a stainless steel gasketed lid to prevent evaporation and incubated for 48 hour at 37C, 95% relative humidity, and 5% CO2.
4-5. Three microliter CellTilter-GloTM luminescent substrate mix (Promega) reagent was added to the assay plate and incubated at room temperature for 5 min.
6. The luminescence signal was measured using a ViewLux (PerkinElmer) multiplate reader with a 2 second exposure time per plate. Data for each compound were normalized as percent viability such that measurements for DMSO and the empty well controls in each plate were defined as 100% and 0%, respectively.
Consider `O=C(CN1C(=O)C2(CCCC2)NC[C@H]1c1cc(F)cc(F)c1)Nc1ccc2c(c1)C[C@@]1(C2)C(=O)Nc2ncccc21`, for which the Potency entry was “inactive”.
For the compound `CCn1c(-c2nonc2N)nc2cncc(CNC3CCNCC3)c21`, the Potency is 10500 nM (active).
To `Clc1cccc(Cl)c1NC1=NCCN1` belongs “inactive”; to `CCCOc1ccc(C(=O)OCCN(CC)CC)cc1N`, “inactive”.
To `CC(C)C[C@H](NC(=O)CNC(=O)c1cc(Cl)ccc1Cl)B1OC(=O)CC(CC(=O)O)(C(=O)O)O1` (stereo not given in full) belongs 118 nM (active); to `N#Cc1ccc(NC(=O)Nc2ccccc2Br)c2n[nH]nc12`, “inactive”.
To `Cc1cc(CN2CCN(c3c(Br)cnc4nc(-c5ccc(N6CCN(C)CC6)cc5)[nH]c34)CC2)no1` belongs 743 nM (active); to `CCOC(=O)[C@H](CCc1ccccc1)N[C@H]1CS[C@H](c2cccs2)CN(CC(=O)O)C1=O`, “inactive”.
Turning to `Nc1nc(F)nc2c1ncn2[C@@H]1O[C@H](CO)[C@@H](O)[C@@H]1O`, the Potency is 74.3 nM (active).
In the case of `COC(=O)C=CC(=O)OC`, the Potency is 2640 nM (active).
To `CC(C)(C)c1nc(-c2cccc(NS(=O)(=O)c3c(F)cccc3F)c2F)c(-c2ccnc(N)n2)s1` belongs “inactive”.
Take `CC[C@H](C)C(=O)O[C@H]1C[C@H](O)C=C2C=C[C@H](C)[C@H](CC[C@@H](O)C[C@@H](O)CC(=O)O)[C@H]21`: the Potency entry is “inactive”.
To `Fc1ccc(CNc2ncnc3ccc(F)cc23)cc1` belongs “inactive”; to `O=C(O)COCCN1CCN(C(c2ccccc2)c2ccc(Cl)cc2)CC1` (stereo not given), “inactive”.
The value for `COC1=C2C[C@@H](C)C[C@H](OC)[C@@H](O)[C@@H](C)C=C(C)[C@H](OC(N)=O)[C@@H](OC)C=CC=C(C)C(=O)NC(=CC1=O)C2=O` was 7430 nM (active).
Take `Cc1cc(C2CCCCC2)n(O)c(=O)c1`: the Potency is 13200 nM (active).
Regarding `Cc1ccc2c(c1)c1c(n2CCc2ccc(C)nc2)CCN(C)C1`, the Potency entry was “inactive”.
Regarding `COc1ccccc1OCC(O)CN1CCN(CC(=O)Nc2c(C)cccc2C)CC1` (stereo not given), the Potency result is “inactive”.
To `CC(=O)SCC(Cc1ccccc1)C(=O)NCC(=O)OCc1ccccc1` (stereo not given) belongs “inactive”; to `CC1COc2c(N3CCN(C)CC3)c(F)cc3c(=O)c(C(=O)O)cn1c23` (stereo not given), “inactive”.
As to `C[C@H](O)[C@@H]1C(=O)N2C(C(=O)O)=C(S[C@@H]3CN[C@H](CNS(N)(=O)=O)C3)[C@@H](C)[C@@H]12`, the Potency result is “inactive”.
The value for `N#CC(c1ccc(Cl)cc1)c1c(Cl)cc(-n2ncc(=O)[nH]c2=O)cc1Cl` (stereo not given) was “inactive”; that for `COc1cc2c(Nc3ccc(NC(=O)c4ccccc4)cc3)ncnc2cc1OCCCN1CCOCC1` was 2960 nM (active); that for `O=C1NC(=O)C(=Cc2ccc3nccc(-c4ccncc4)c3c2)S1` was 833 nM (active).
The value for `Nc1nc(Cl)nc2c1ncn2[C@H]1C[C@H](O)[C@@H](CO)O1` was 66.2 nM (active); that for `Cn1nnc2c(C(N)=O)ncn2c1=O` was 235 nM (active).
To `NC1(C(=O)N[C@@H](CCO)c2ccc(Cl)cc2)CCN(c2ncnc3[nH]ccc23)CC1` belongs 2640 nM (active).
As to `C=CC[N+]1([C@H]2C[C@H]3[C@@H]4CC[C@H]5C[C@H](O)[C@@H](N6CCOCC6)C[C@]5(C)[C@@H]4CC[C@]3(C)[C@H]2OC(C)=O)CCCC1`, the Potency entry was “inactive”.
To `CN(C)CCc1c[nH]c2ccc(Cn3cncn3)cc12` belongs 264 nM (active).
The value for `O=C1NC(=O)C(=Cc2ccc3c(c2)OC(F)(F)O3)S1` was “inactive”; that for `Cc1cc(OCCCc2c(C(=O)O)n(Cc3cccnc3)c3c(-c4c(COc5ccc(N6CCN([S+](C)(=O)[O-])CC6)cc5)nn(C)c4C)cccc23)cc(C)c1Cl` was 18700 nM (active).
Turning to `Cc1[nH]c(C=C2C(=O)Nc3ccc(S(=O)(=O)N(C)c4cccc(Cl)c4)cc32)c(C)c1C(=O)N1CCN(C)CC1`, the Potency was 6620 nM (active).
The value for `CN(C)C(=O)[C@H](O)[C@H](Cc1ccccc1)NC(=O)c1cc2cc(Cl)ccc2[nH]1` was 2350 nM (active); that for `O=C(NC1CC1)c1cccc(-c2ccc3c(NC(=O)C4CC4)n[nH]c3c2)c1` was 16600 nM (active); that for `COc1cnc(NS(=O)(=O)c2ccc(N)cc2)nc1` was “inactive”.
`Cc1ccnc2c1NC(=O)c1cccnc1N2C1CC1`: the Potency entry was “inactive”.
To `Oc1ccc(-c2ccc(-c3cc(Nc4cccc(CNC5CC5)c4)n[nH]3)cc2)c(O)c1` belongs 7430 nM (active).
Turning to `Cc1ccccc1C(C(=O)NC1CCCC1)N(C(=O)Cn1cnc2ccccc21)c1cccc(F)c1` (stereo not given), the Potency result was “inactive”.
The value for `Nc1ccccc1NC(=O)c1ccc(CNc2nccc(-c3cccnc3)n2)cc1` was 662 nM (active); that for `CC(C)Nc1cc(-c2c[nH]c(C(=O)N[C@H](CO)c3cccc(Cl)c3)c2)c(Cl)cn1` was 16600 nM (active).
